Assay results: PubChem BioAssay (EPA / NIEHS)
Records with an inconclusive call do not appear. The source made the active and inactive calls. Rule for the calls, unless noted: active = hit-call score of the fitted dose curve at least 0.9, where 1 is the maximum; inconclusive = response in the unintended direction; inactive = score below 0.9.

Assays:
[1] = molecular target: Aryl hydrocarbon receptor (Homo sapiens) (UniProt P35869); experiment: ATG_Ahr_CIS: Attagene CIS-FACTORIAL HepG2 Assay for human Aryl Hydrocarbon Receptor (Ahr) (AID 2282930; active = hit-call score of the fitted dose curve at least 0.9, where 1 is the maximum; inactive = score below 0.9); conditions: HepG2 AhR cis-factorial reporter transcription; actives raise or lower the signal
Method in brief: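 HepG2 cells transiently transfected with cis-element-driven multiplexed reporter transcription units; endogenous transcription factor activity measured as reporter mRNA 24 h after dosing. RT-PCR, 6-FAM labelling, HpaI digestion, capillary electrophoresis; bidirectional fitting versus DMSO baseline.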

[2] = ATG_AP_2_CIS: Attagene CIS-FACTORIAL HepG2 Assay for human Activator Protein 2 (AP-2) (AID 2282932; active = hit-call score of the fitted dose curve at least 0.9, where 1 is the maximum; inactive = score below 0.9); conditions: HepG2 AP-2 cis-reporter, Attagene transcription factor profiling; actives raise or lower the signal
Method in brief: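 Cells (HepG2) transfected with promoter-driven reporter constructs, treated 24 h. Total RNA reverse-transcribed, reporter cDNA PCR-amplified, FAM-labelled by primer extension, digested, resolved by capillary electrophoresis. Activity fitted both directions versus DMSO.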

[3] = ATG_M_61_CIS: Attagene CIS-FACTORIAL HepG2 Assay for M61 Transcription Factor (Internal Marker) (AID 2282937; active = hit-call score of the fitted dose curve at least 0.9, where 1 is the maximum; inactive = score below 0.9); conditions: HepG2 Attagene CIS-FACTORIAL M61 internal marker reporter; actives raise or lower the signal
Method in brief: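 HepG2 cells transiently transfected with multiplexed cis-promoter reporter units reporting endogenous transcription factor activity, measured 24 h after dosing. Reporter mRNA quantified by RT-PCR and capillary electrophoresis; bidirectional fit against DMSO baseline.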

[4] = ATG_PBREM_CIS: Attagene CIS-FACTORIAL HepG2 Assay for human Phenobarbital-responsive Enhancer Module (PBREM) (AID 2282955; active = hit-call score of the fitted dose curve at least 0.9, where 1 is the maximum; inactive = score below 0.9); conditions: HepG2 PBREM cis-reporter, Attagene multiplexed transcription; actives raise or lower the signal
Method in brief: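 HepG2 cells transiently transfected with multiple cis-regulated reporter units measure endogenous transcription factor activity; 24 h compound exposure. Reporter mRNA quantified by RT-PCR, fluorescent labelling, HpaI digestion and capillary electrophoresis; bidirectional fit versus DMSO.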

[5] = ATG_PXRE_CIS: Attagene CIS-FACTORIAL HepG2 Assay for human Pregnane X Receptor Element (PXRE) (AID 2282957; active = hit-call score of the fitted dose curve at least 0.9, where 1 is the maximum; inactive = score below 0.9); conditions: HepG2 Attagene CIS-FACTORIAL PXRE reporter, mRNA; actives raise or lower the signal
Method in brief: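 Read-out: fluorescence of reporter-specific RT-PCR products resolved by capillary electrophoresis, fitted bidirectionally relative to DMSO. Human HepG2 liver cells carried transfected cis-promoter reporter units and were exposed to chemicals for 24 h.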

[6] = ATG_PPRE_CIS: Attagene CIS-FACTORIAL HepG2 Assay for human Peroxisome Proliferator-activated Response Element (PPRE) (AID 2282958; active = hit-call score of the fitted dose curve at least 0.9, where 1 is the maximum; inactive = score below 0.9); conditions: HepG2 PPRE cis-element reporter, Attagene transcription factor profiling; actives raise or lower the signal
Method in brief: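 HepG2 cells are transiently transfected with multiplexed cis-promoter reporter units to report endogenous PPAR activity. After 24 h dosing, reporter mRNA is read by RT-PCR and capillary electrophoresis. Fitting is bidirectional against DMSO.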

[7] = ATG_SREBP_CIS: Attagene CIS-FACTORIAL HepG2 Assay for human Sterol Regulatory Element Binding (SREBP) (AID 2282962; active = hit-call score of the fitted dose curve at least 0.9, where 1 is the maximum; inactive = score below 0.9); conditions: HepG2 Attagene cis-factorial SREBP reporter, mRNA; actives raise or lower the signal
Method in brief: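 Endogenous factor activity is measured in HepG2 through multiplexed reporter units under cis-element control. Following a 24 h incubation, reporter transcripts are reverse-transcribed, PCR-amplified and sized by capillary electrophoresis; activity is fitted in both directions relative to DMSO.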

[8] = ATG_Oct_MLP_CIS: Attagene CIS-FACTORIAL HepG2 Assay for human Octamer-Binding Transcription Factor (Oct) (AID 2282993; active = hit-call score of the fitted dose curve at least 0.9, where 1 is the maximum; inactive = score below 0.9); conditions: HepG2 Attagene cis-factorial Oct reporter, mRNA; actives raise or lower the signal
Method in brief: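 After 24 h compound exposure, transfected HepG2 cells were lysed for total RNA; reporter-specific cDNA was PCR-amplified, fluorescently labelled and sized by capillary electrophoresis. Bidirectional curve fitting used DMSO as baseline.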

[9] = molecular target: human Peroxisome Proliferator-activated Receptor alpha (PPARa), PPARA (gene 5465) (UniProt Q07869); experiment: ATG_PPARa_TRANS: Attagene TRANS-FACTORIAL HepG2 Assay for human Peroxisome Proliferator-activated Receptor alpha (PPARa) (AID 2283001)
Method in brief: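 Cells (HepG2) are transfected with multiple reporter transcription units, exposed to chemical for 24 h, then total RNA is reverse-transcribed and amplified. Labelled products are quantified by capillary electrophoresis; induction is referenced to DMSO.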

[10] = molecular target: Retinoic acid receptor RXR-alpha (Homo sapiens) (UniProt P19793); experiment: ATG_RXRa_TRANS: Attagene TRANS-FACTORIAL HepG2 Assay for human Retinoid X Receptor alpha (RXRa) (AID 2283012)
Method in brief: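 Measures exogenous chimeric NR-GAL4 activity in transfected HepG2 liver cells after 24 h of dosing. Induced reporter mRNA was detected by RT-PCR with capillary electrophoresis, and gain of signal was analysed against DMSO.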

[11] = molecular target: human Thyroid Receptor alpha (THRa1), THRA (gene 7067) (UniProt P10827); experiment: ATG_THRa1_TRANS: Attagene TRANS-FACTORIAL HepG2 Assay for human Thyroid Receptor alpha (THRa1) (AID 2283014)
Method in brief: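 Transient HepG2 transfection, NR-Gal4 chimera driving GAL4-UAS reporters; 24 h compound exposure; total RNA, oligo(dT) RT, PCR, fluorescent primer extension, capillary electrophoresis. Upward direction vs DMSO control.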

[12] = ACEA_ER_AUC_viability: ACEA Biosciences xCELLigence Real-Time Cell Analysis on Estrogen Receptor Agonism for Viability (AID 2283782);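 note: hit means loss of impedance signal meaning reduced cell growth or viability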
Method in brief: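 Continuous-exposure impedance cell analysis uses T-47D cells in charcoal-stripped serum, eight 1:4 dilutions topping at 100 uM final, biological duplicate. Area under the growth curve at 80 h is fitted against DMSO baseline.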

[13] = ATG_GLI_CIS: Attagene CIS-FACTORIAL HepG2 Assay for human Zinc Finger Protein GLI1 (AID 2282945; active = hit-call score of the fitted dose curve at least 0.9, where 1 is the maximum; inactive = score below 0.9); conditions: HepG2, Attagene cis-factorial reporter mRNA, GLI element; actives raise or lower the signal
Method in brief: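 HepG2 cells transiently transfected with cis-promoter multiplexed reporter units report endogenous transcription factor activity. After 24 h chemical exposure, reporter mRNA was quantified by RT-PCR, 6-FAM labelling, HpaI digestion and capillary electrophoresis, with bidirectional fitting against DMSO.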

[14] = molecular target: Cellular tumor antigen p53 (Homo sapiens) (UniProt P04637); experiment: TOX21_p53_BLA_p2_ratio: Tox21 HCT-116 p53 Agonism Beta-lactamase Assay, Ratio, Phase 2 (AID 2283592)
Method in brief: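 Readout: blue/green (460/530 nm) FRET emission ratio after 2 h CCF4-AM loading at room temperature, excitation 405 nm. HCT116 p53 bla cells, 16 h compound exposure at 37C, 5% CO2; agonist direction fitted against DMSO baseline.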

[15] = molecular target: Cellular tumor antigen p53 (Homo sapiens) (UniProt P04637); experiment: TOX21_p53_BLA_p3_ratio: Tox21 HCT-116 p53 Agonism Beta-lactamase Assay, Ratio, Phase 3 (AID 2283596)
Method in brief: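 Cells were seeded at 4000/well, rested 5 h at 37C, then dosed with DMSO compound solutions (217-fold dilution) for 16 h. CCF4-AM substrate was loaded for 2 h at room temperature, and the 460/530 nm emission ratio was fitted for gain of signal versus DMSO.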

[16] = molecular target: Cellular tumor antigen p53 (Homo sapiens) (UniProt P04637); experiment: TOX21_p53_BLA_p5_ratio: Tox21 HCT-116 p53 Agonism Beta-lactamase Assay, Ratio, Phase 5 (AID 2283599)
Method in brief: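 HCT-116 cells carrying a p53-inducible beta-lactamase reporter were seeded at 4000 cells/well and dosed after 5 h with compound in DMSO (217-fold dilution). After 16 h at 37C, CCF4-AM substrate was added for 2 h, and the 460/530 nm emission ratio was scored as gain-of-signal versus DMSO.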

[17] = TOX21_p53_BLA_p5_viability: Viability Assessment in the Tox21 HCT-116 p53 Agonism Beta-lactamase Assay, Phase 5 (AID 2283600)
Method in brief: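 ATP luminescence (CellTiter-Glo, 30 min, RT) served as the viability read-out, with loss of signal indicating cytotoxicity. Compounds in DMSO were pinned at a 217-fold dilution onto 4000 cells/well and incubated 16 h, 37C.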

[18] = molecular target: Cellular tumor antigen p53 (Homo sapiens) (UniProt P04637); experiment: TOX21_p53_BLA_p4_ratio: Tox21 HCT-116 p53 Agonism Beta-lactamase Assay, Ratio, Phase 4 (AID 2283601)
Method in brief: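 HCT116 cells carrying an inducible beta-lactamase reporter were plated at 4000 cells/well, rested 5 h, then exposed to compounds in DMSO (217-fold dilution) for 16 h at 37C. CCF4-AM substrate was loaded 2 h at room temperature; 460/530 nm emission ratio scored gain-of-signal versus DMSO.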

[19] = molecular target: Transcription factor E2F1 (Homo sapiens) (UniProt Q01094); experiment: ATG_E2F_CIS: Attagene CIS-FACTORIAL HepG2 Assay for human E2F Transcription Factor 1 (AID 2282935; active = hit-call score of the fitted dose curve at least 0.9, where 1 is the maximum; inactive = score below 0.9); conditions: HepG2 Attagene cis-reporter, E2F reporter RNA transcripts; actives raise or lower the signal
Method in brief: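 First, HepG2 cells were transfected with reporter transcription units. Next, they were dosed for 24 h. Then RNA was isolated, converted to cDNA, PCR-amplified, FAM-labeled, HpaI-digested and analyzed by capillary electrophoresis.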

[20] = molecular target: Peroxisome proliferator-activated receptor gamma (Homo sapiens) (UniProt P37231); experiment: ATG_PPARg_TRANS: Attagene TRANS-FACTORIAL HepG2 Assay for human Peroxisome Proliferator-activated Receptor-gamma (PPARg) (AID 2283007)
Method in brief: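 HepG2 cells are transiently transfected with GAL4-UAS reporter units driven by chimeric NR-Gal4 fusions and dosed for 24 h. Reporter mRNA is quantified by RT-PCR, 6-FAM labelling, HpaI digestion and capillary electrophoresis. Induction is scored against DMSO.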

Measured: AC50

Peroxisome proliferator-activated receptor gamma (Homo sapiens), sequence (P37231 whole entry, looked up, the tested form may be a part): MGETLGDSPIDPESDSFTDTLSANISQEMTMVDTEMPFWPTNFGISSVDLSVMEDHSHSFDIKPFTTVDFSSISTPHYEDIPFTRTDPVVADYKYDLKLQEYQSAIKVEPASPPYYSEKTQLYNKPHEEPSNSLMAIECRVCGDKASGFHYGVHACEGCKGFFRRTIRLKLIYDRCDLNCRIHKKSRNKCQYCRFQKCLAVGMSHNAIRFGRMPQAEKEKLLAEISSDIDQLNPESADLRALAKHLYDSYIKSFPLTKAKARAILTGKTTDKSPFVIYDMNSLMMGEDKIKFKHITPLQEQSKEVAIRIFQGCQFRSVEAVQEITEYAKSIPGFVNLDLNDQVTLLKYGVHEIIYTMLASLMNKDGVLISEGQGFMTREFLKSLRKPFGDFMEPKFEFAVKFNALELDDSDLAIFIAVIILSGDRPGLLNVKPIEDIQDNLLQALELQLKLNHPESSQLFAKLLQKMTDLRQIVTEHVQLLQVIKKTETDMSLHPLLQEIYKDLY
human Thyroid Receptor alpha (THRa1), THRA (gene 7067), sequence (P10827 whole entry, looked up, the tested form may be a part): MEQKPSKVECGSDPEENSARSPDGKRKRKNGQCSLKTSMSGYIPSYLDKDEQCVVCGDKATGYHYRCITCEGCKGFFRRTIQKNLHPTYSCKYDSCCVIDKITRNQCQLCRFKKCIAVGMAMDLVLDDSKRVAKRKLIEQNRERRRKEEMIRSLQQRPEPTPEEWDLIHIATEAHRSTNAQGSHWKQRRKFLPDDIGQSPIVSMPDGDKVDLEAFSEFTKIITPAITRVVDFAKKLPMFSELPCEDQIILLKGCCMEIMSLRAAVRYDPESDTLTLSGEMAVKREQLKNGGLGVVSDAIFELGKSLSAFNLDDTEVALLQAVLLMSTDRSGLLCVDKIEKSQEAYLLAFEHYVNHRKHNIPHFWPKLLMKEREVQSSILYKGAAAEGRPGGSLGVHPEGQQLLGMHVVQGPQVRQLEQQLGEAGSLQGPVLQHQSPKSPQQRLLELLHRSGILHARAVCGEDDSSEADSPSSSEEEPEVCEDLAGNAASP
Retinoic acid receptor RXR-alpha (Homo sapiens), sequence (P19793 whole entry, looked up, the tested form may be a part): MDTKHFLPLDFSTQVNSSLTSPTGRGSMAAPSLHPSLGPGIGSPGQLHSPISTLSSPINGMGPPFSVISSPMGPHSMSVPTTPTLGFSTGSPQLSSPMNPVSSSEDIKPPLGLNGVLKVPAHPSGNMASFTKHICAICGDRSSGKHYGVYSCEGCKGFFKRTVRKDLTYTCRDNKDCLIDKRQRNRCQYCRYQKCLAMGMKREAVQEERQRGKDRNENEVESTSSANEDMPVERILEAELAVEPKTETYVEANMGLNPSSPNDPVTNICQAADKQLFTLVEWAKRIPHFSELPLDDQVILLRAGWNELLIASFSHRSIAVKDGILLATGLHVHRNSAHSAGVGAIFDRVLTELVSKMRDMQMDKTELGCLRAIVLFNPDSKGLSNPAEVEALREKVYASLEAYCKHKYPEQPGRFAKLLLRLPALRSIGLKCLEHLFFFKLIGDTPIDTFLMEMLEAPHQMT
Cellular tumor antigen p53 (Homo sapiens), sequence (P04637 whole entry, looked up): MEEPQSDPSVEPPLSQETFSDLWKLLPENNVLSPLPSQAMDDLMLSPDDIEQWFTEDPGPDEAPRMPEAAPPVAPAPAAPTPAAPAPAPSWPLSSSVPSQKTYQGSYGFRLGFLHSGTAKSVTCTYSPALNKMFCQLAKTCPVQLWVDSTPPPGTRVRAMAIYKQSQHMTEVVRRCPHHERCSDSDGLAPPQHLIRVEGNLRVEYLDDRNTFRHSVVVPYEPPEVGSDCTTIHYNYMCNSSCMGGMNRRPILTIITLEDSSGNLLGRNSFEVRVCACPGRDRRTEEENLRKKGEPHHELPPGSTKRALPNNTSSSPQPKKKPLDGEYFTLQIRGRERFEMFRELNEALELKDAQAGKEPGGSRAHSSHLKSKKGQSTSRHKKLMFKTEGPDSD
Aryl hydrocarbon receptor (Homo sapiens), sequence (P35869 whole entry, looked up): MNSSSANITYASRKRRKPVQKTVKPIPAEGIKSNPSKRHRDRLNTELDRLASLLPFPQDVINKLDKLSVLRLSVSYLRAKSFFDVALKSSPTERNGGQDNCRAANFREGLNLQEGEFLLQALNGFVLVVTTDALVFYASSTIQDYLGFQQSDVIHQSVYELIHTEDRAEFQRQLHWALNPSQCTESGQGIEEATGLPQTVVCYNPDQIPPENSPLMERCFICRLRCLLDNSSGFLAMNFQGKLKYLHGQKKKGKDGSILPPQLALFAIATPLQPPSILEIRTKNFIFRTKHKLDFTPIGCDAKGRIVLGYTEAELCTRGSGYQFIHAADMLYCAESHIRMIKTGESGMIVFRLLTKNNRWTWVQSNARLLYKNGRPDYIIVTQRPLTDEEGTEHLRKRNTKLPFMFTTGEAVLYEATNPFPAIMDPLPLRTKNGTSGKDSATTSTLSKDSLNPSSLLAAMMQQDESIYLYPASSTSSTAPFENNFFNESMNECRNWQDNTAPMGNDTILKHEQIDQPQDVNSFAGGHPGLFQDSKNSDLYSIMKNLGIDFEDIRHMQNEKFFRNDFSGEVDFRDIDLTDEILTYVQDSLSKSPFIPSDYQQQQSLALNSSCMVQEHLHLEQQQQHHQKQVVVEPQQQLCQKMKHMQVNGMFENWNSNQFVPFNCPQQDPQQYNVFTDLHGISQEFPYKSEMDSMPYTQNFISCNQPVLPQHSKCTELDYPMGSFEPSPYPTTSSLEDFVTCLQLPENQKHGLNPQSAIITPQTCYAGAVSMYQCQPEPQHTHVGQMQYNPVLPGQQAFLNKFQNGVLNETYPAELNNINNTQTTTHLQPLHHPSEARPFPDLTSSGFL
Transcription factor E2F1 (Homo sapiens), sequence (Q01094 whole entry, looked up): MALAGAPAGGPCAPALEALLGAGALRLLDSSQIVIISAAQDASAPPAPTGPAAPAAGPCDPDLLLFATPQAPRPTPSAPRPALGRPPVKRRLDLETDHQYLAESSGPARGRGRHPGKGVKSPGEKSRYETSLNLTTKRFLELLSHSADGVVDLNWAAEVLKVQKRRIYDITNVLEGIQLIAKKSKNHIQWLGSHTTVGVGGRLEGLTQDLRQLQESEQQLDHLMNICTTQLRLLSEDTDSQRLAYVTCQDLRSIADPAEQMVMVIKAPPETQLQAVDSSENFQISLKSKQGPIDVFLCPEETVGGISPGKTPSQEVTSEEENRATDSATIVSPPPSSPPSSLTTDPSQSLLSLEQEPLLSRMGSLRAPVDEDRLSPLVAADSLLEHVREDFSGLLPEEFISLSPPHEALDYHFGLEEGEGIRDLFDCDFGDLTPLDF
human Peroxisome Proliferator-activated Receptor alpha (PPARa), PPARA (gene 5465), sequence (Q07869 whole entry, looked up): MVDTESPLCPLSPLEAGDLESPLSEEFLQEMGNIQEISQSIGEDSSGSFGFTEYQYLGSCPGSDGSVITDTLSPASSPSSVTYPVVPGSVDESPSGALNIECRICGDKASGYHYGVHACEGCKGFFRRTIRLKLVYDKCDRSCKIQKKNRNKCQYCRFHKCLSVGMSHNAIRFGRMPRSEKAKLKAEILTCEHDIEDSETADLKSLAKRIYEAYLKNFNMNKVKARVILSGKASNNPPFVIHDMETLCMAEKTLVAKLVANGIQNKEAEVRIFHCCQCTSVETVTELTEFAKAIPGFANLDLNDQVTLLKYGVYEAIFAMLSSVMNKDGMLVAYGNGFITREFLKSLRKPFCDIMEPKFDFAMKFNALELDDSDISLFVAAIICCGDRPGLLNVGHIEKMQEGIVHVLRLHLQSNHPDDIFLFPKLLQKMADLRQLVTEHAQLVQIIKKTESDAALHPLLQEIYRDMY

C=COCCCl
not listed: [13] | [14] | [15] | [16] | [17] | [18] | [19] | [20]
inactive: all other assays above

C=CCO
not listed: [6] | [7] | [10] | [11] | [12] | [19] | [20]
inactive: all other assays above

[Cl-].[Cl-].[Cl-].[Yb+3]
inactive: [1] | [2] | [19] | [3] | [13] | [5] | [7] | [20] | [10] | [11] | [12]

CCCCCCC1CCOC1=O (stereo unspecified)
active: [5] 100 µM | [12] 23.3 µM
not listed: [2] | [6] | [8] | [10] | [11] | [15] | [17]
inactive: all other assays above

ClCC(Cl)Cl
not listed: [2] | [10] | [11] | [12] | [15]
inactive: all other assays above

CC(C)C#N
not listed: [2] | [5] | [8] | [14] | [15] | [16] | [17] | [18]
inactive: all other assays above

ClCCCCCCCl
inactive: [1] | [4] | [5] | [7] | [9]

C=CCN(CC=C)C(=O)C(Cl)Cl
active: [5] 43.9 µM
not listed: [3] | [7] | [9] | [11]
inactive: all other assays above

c1ccc2c(c1)CCCC2
inactive: [1] | [2] | [4] | [7] | [8] | [10] | [14] | [15] | [16] | [17] | [12]

CN1C[C@H](C(=O)N[C@]2(C)O[C@@]3(O)[C@@H]4CCCN4C(=O)[C@H](Cc4ccccc4)N3C2=O)C=C2c3cccc4[nH]cc(c34)C[C@H]21
active: [5] 0.445 µM
not listed: [2] | [6] | [7] | [9] | [10] | [12] | [20]
inactive: all other assays above
